# PubChem BioAssay AID485284 (NMMLSC, 2010)
# Potency and affinity values are given separately.
# Assay: loss of vesicle association with mouse CD8+ T cells – mouse 2C CD8+ T cells, flow cytometry, dose response (AID 485284);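 further: drosophila derived vesicles carrying Ld MHC with QL9 peptide plus B7-1 and ICAM-1; vesicle binding seen as anti-B7-1 PE fluorescence on CD8 gated cells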
# Settings: 2C mouse CD8+ T cell-exosome binding; at 45 µM (top of the series)
row,Structure (SMILES),"binding remaining, % of control [%]"
1,COC(=O)C1=C(c2c(C)noc2C)C[C@@H]2CC[C@H]1N2C(=O)NCCOc1ccccc1Cl,124
2,Cc1sc2ncnc(NCC(C)(C)N3CCOCC3)c2c1C,133
3,COC(=O)C1=C(c2ccc(F)cc2F)C[C@@H]2CC[C@H]1N2C(=O)NCCNC(C)=O,107
4,O=C(Nc1ccc(Cl)cc1)O/N=C(\c1ccccc1)c1ccccn1,85.8
5,COc1ccc2c3c1OC1[C@H](O)CCC4[C@@H](C2)N(C)CC[C@]314 (stereo partly specified),230
6,CC(C)(O)C(=O)Nc1ccc([N+](=O)[O-])c(C(F)(F)F)c1,166
